Measurements reported in ChEMBL document CHEMBL1201862, “PubChem BioAssay data set” (2004).
Screen size: about 1,200 compounds; about 140 (12%) were called active. The calls are words filed in the database; no cut-off is given here. Many of the other results were omitted from the sample, so actives are more common in it than they were.

experiment: restoration of mutant CFTR halide transport – FRT cells, YFP quenching, cherry-pick, dose response (AID 743402); format: functional, cell-based

SMILES | AbsAC35
O=C1NC(=O)C(=Cc2c(Cl)cccc2Cl)C(=O)N1 | 29.4 µM (active)
O=C(Nc1ccccc1)N1CCCCN2[C@@H](CO)[C@H](c3ccc(C#Cc4ccccc4)cc3)[C@@H]2C1 | 31.2 µM (active)
